Measured values published in PubChem BioAssay (NCATS).
Values without a mark were called inactive. Calls follow the shape of the dose curve; as a rule, active = well fitted inhibition curve with a large enough effect; inconclusive = small, poorly fitted or top-dose-only effect; inactive = no such curve, though single readings can be large or run the other way.

Assay: qHTS assay for measurement of the activity of small molecule inhibitors on Zika virus induced Caspase-3 activity in human astrocytoma cells (AID 1224859);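 also: plate controls were ZIKV-infected untreated cells for no effect and uninfected cells for full effect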
Details: SNB-19 ZIKV-induced caspase-3/7, luminescence, 6 h; series mostly up to 45.7 µM; activity change, negative = inhibition: at the top concentration
Method in brief: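 Percent inhibition of virus-induced caspase-3/7 signal is calculated against uninfected and ZIKV-infected control cells. Cells are SNB-19, infected at 2 FFU/cell for 6 h after 1 h compound exposure.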

Row | Compound | activity change, negative = inhibition
1 | C[C@]12Cc3nonc3C[C@@H]1CC[C@@H]1[C@@H]2CC[C@@]2(C)[C@H]1CC[C@]2(C)O | 16%
2 | C#C[C@]1(O)CC[C@H]2[C@@H]3CCC4=CC(=O)CCC4=C3C=C[C@@]21CC | -1.99%
3 | C#C[C@]1(O)C=C[C@H]2[C@@H]3CCC4=CC(=O)CC[C@@H]4[C@H]3CC[C@@]21CC | 13.4%
4 | CC[C@H]1C[C@H]2[C@@H]3CCC4=CC(=O)CC[C@@H]4[C@H]3CC[C@]2(C)[C@H]1O | -1.14%
5 | CC#C[C@]1(O)CC[C@H]2[C@@H]3C[C@H](C)C4=CC(=O)CC[C@]4(C)[C@H]3CC[C@@]21C | 9.17%
6 | COP(=S)(OC)Oc1ccc(S(N)(=O)=O)cc1 | 6.42%
7 | CCOP(=S)(OCC)O/N=C(\C#N)c1ccccc1 | 5.94%
8 | CC(C(O)c1ccccc1)N(C)C/C=C/c1ccccc1 (stereo not given) | -25.3%
9 | C[C@@H]1CC[C@H]2[C@@H](C)C(=O)O[C@@H]3O[C@@]4(C)CC[C@@H]1[C@]32OO4 | 11.4%
10 | Cc1nc2ccccc2c(=O)n1-c1ccccc1Cl | 3.82% [at 92.8 µM]
